{"source": "PubChem BioAssay (NCATS)", "note": "Records with an inconclusive call do not appear. A call without a number means that no potency is given here. Values without a mark were called inactive. Calls of active or inactive are those of the source. Calls follow the shape of the dose curve; as a rule, active = well fitted cell-killing curve with a large enough effect; inconclusive = small, poorly fitted or top-dose-only effect; inactive = no such curve, though single readings can be large or run the other way.", "data": [{"assay": "qHTS of pediatric cancer cell lines to identify multiple opportunities for drug repurposing: Primary screen for Rh30 cells (AID 1347107); also: nearly all actives have a fitted effect of over 75% in size", "settings": "Rh30 rhabdomyosarcoma viability, CellTiter-Glo luminescence, 48 h; series mostly up to 46 µM", "excerpt": "Drug repurposing or repositioning has been offered as a strategy for drug development in oncology programs. This approach has special potential for childhood cancers and other rare or orphan diseases, where the expected return on new drug development has been a disincentive to pharmaceuticals.\nIn this project we exploit the poly-pharmacology of drugs to discover new indications via phenotypic screening of a panel of 19 well-characterized cell lines derived from solid tumors seen in children and adolescents. The goal is to identify approved drugs with previously unrecognized anticancer properties that has the potential to reveal new mechanisms and biological processes involved in carcinogenesis or drug resistance. We employed a titration-based paradigm (quantitative high-throughput screening or qHTS), where all compounds were tested at multiple concentrations for their effect on cell viability. Concentration-response curves (CRCs) were derived directly from the primary screen, and both potency and efficacy values were used to identify compounds with robust bioactivity profiles. We screened the NIH Chemical Genomics Center (NCGC) Pharmaceutical Collection (NPC) and Mechanism Interrogation Plate (MIPE) small molecule collections of approved and investigational compounds against these cell lines; and measured metabolically active cells after 48 hours of compound treatment as a proxy for cell viability.\nAssay Submitter: Nathalia J. Martinez, National Center for Advancing Translational Sciences, National Institutes of Health, Rockville, MD, USA; email: natalia.martinez@nih.gov\n[1] Shen, M et al. Quantitative high-throughput phenotypic screening of pediatric cancer cell lines identifies multiple opportunities for drug repurposing. Oncotarget 2017 Dec 19;9(4):4758-4772. PMID 29435139.\nThe cells were obtained from University of North Carolina (UNC), Pediatric Preclinical Testing Program (PPT), and Coriell Institute (CI).\nqHTS cell viability assay:\nCells were assayed in growth media at a density of 500-1,000 cells/well. Five microliters of cells were dispensed into 1,536-well, white, solid-bottom, TC-treated plates (Greiner Bio One) using a multidrop dispenser and incubated at 37 degrees C, 5% CO2, under a humidified atmosphere for 5 hours. Twenty-three nanoliters of compounds and controls (neutral control DMSO or positive control bortezomib at final concentration of 2.3 µM) were subsequently transferred by Kalypsys pintool. For primary screens, the MIPE collection was tested at 11-point dilutions (final concentrations range from 0.78 nM to 46 µM) and the NPC collection at 8-point dilutions (final concentrations range from 0.59 nM to 46 µM). Compounds tested in follow-up screens were assayed at 11-point dilutions. Cells were incubated for 48 hours, followed by addition of 3 µL of CellTiter-Glo (Promega). After a 15 min incubation at room temperature, samples were analyzed for luminescence intensity using a ViewLux High-throughput CCD imager equipped with clear filters.", "values": [{"smiles": "CCN1CCc2nc(N)oc2CC1", "Potency": "inactive"}, {"smiles": "CO[C@@]1(NC(=O)CSCC#N)C(=O)N2C(C(=O)O)=C(CSc3nnnn3C)CS[C@@H]21", "Potency": "inactive"}, {"smiles": "CN1C(=O)CC[C@H]1c1cccnc1", "Potency": "inactive"}, {"smiles": "OCCN1CCN(CCCN2c3ccccc3C=Cc3ccccc32)CC1", "Potency": "inactive"}, {"smiles": "C(=C\\c1ccccc1)/CN1CCN(C(c2ccccc2)c2ccccc2)CC1", "Potency": "inactive"}, {"smiles": "C[C@]12CCC(=O)C=C1CC[C@@H]1[C@@H]2CC[C@@]2(C)[C@H]1CC[C@]2(O)C(=O)CO", "Potency": "inactive"}, {"smiles": "O=C(CCCN1CCC(O)(c2cccc(C(F)(F)F)c2)CC1)c1ccc(F)cc1", "Potency": "inactive"}, {"smiles": "Cc1nc2ccccn2c(=O)c1CCN1CCC(C(=O)c2ccc(F)cc2)CC1", "Potency": "inactive"}, {"smiles": "CN(C)[C@@H]1C(=O)C(C(N)=O)=C(O)[C@@]2(O)C(=O)C3=C(O)c4c(O)ccc(Cl)c4[C@@H](O)[C@H]3C[C@@H]12", "Potency": "inactive"}, {"smiles": "CCOC(=O)C1=C(C)NC(C)=C(C(=O)OC)C1c1cccc(Cl)c1Cl", "note": "(stereo not given)", "Potency": "inactive"}, {"smiles": "Cc1ccc(/C(=C\\CN2CCCC2)c2ccccn2)cc1", "Potency": "inactive"}, {"smiles": "COC(=O)[C@@H](N)Cc1ccc(O)c(O)c1", "Potency": "inactive"}, {"smiles": "CC(C)[N+](C)(CCOC(=O)C1c2ccccc2Oc2ccccc21)C(C)C", "Potency": "inactive"}, {"smiles": "C[C@]12CCC(=O)C=C1CC[C@@H]1[C@@H]2C(=O)C[C@@]2(C)[C@H]1CC[C@]2(O)C(=O)CO", "Potency": "inactive"}, {"smiles": "FC(F)(F)c1ccccc1-n1ccnc1", "Potency": "inactive"}, {"smiles": "Cc1scc2c1N(C(=O)CN1CCN(C)CC1)c1ccccc1NC2=O", "Potency": "inactive"}, {"smiles": "CCc1c(C)[nH]c2c1C(=O)C(CN1CCOCC1)CC2", "note": "(stereo not given)", "Potency": "inactive"}, {"smiles": "Cc1cc(C)c(/C=C2\\C(=O)Nc3ccccc32)[nH]1", "Potency": "inactive"}, {"smiles": "NC(=O)c1cn(Cc2c(F)cccc2F)nn1", "Potency": "inactive"}, {"smiles": "CC(C)NNC(=O)c1ccncc1", "Potency": "inactive"}, {"smiles": "CC(=O)[C@]1(O)Cc2c(O)c3c(c(O)c2[C@@H](O[C@H]2C[C@H](N)[C@H](O)[C@H](C)O2)C1)C(=O)c1ccccc1C3=O", "Potency": "inactive"}, {"smiles": "CCCN(CCC)CCc1cccc2c1CC(=O)N2", "Potency": "inactive"}, {"smiles": "NC(N)=NC(=O)Cc1c(Cl)cccc1Cl", "Potency": "inactive"}, {"smiles": "CCCOc1ccccc1-c1nc2n[nH]nc2c(=O)[nH]1", "Potency": "inactive"}, {"smiles": "CCN(Cc1ccncc1)C(=O)C(CO)c1ccccc1", "note": "(stereo not given)", "Potency": "inactive"}, {"smiles": "C[C@]12CC[C@@H]3c4ccc(O)cc4C[C@@H](CCCCCCCCCS(=O)CCCC(F)(F)C(F)(F)F)[C@H]3[C@@H]1CC[C@@H]2O", "note": "(stereo not given in full)", "Potency": "inactive"}, {"smiles": "c1cc(CN2CCCCC2)cc(OCCCNc2nc3ccccc3s2)c1", "Potency": "inactive"}, {"smiles": "CCCCNC(=O)NS(=O)(=O)c1ccc(C)cc1", "Potency": "inactive"}, {"smiles": "CCC(=O)c1ccc2c(c1)N(CCCN(C)C)c1ccccc1S2", "Potency": "inactive"}, {"smiles": "NCCCNCCSP(=O)(O)O", "activity change, negative = cytotoxic": "17.5% [at 9.22 µM]"}, {"smiles": "NC(=O)N1c2ccccc2C=Cc2ccccc21", "Potency": "inactive"}, {"smiles": "Nc1ncn([C@@H]2O[C@H](CO)[C@@H](O)[C@H]2O)c(=O)n1", "Potency": "inactive"}, {"smiles": "Nc1c2c(nc3ccccc13)CCCC2O", "note": "(stereo not given)", "Potency": "inactive"}, {"smiles": "NS(=O)(=O)c1cc2c(cc1Cl)NC(C1CC3C=CC1C3)NS2(=O)=O", "note": "(stereo not given)", "Potency": "inactive"}, {"smiles": "CN(C)CCOC(=O)COc1ccc(Cl)cc1", "Potency": "inactive"}, {"smiles": "O=C(CCNNC(=O)c1ccncc1)NCc1ccccc1", "Potency": "inactive"}, {"smiles": "COCCCC/C(=N\\OCCN)c1ccc(C(F)(F)F)cc1", "Potency": "inactive"}, {"smiles": "C[N+](C)(C)CCOC(=O)CCC(=O)OCC[N+](C)(C)C", "Potency": "inactive"}, {"smiles": "CNCCC(Oc1ccccc1OC)c1ccccc1", "note": "(stereo not given)", "Potency": "inactive"}, {"smiles": "C#CCN(C)CCCOc1ccc(Cl)cc1Cl", "Potency": "inactive"}]}]}
